Screening results: PubChem BioAssay, National Center for Advancing Translational Sciences (NCATS)
Tau fibril FP: blocks human tau fibril formation measured by polarization. AID 1468. 280,000 tested, 0.39% active. P10636. K18 P301L tau heparin fibrillization, Alexa594 FP, 6 h. Potency, µM (top dose mostly 57.7 µM), inactives show top-dose activity, negative = inhibition, most hits filed as inhibitors; active = well fitted curve in the direction sought with a large enough effect; inconclusive = small, poorly fitted or top-dose-only effect, or another doubt; inactive = no such curve, though single readings can be large; an effect the other way counts as inactive or inconclusive; also: nearly all actives have a fitted effect of over 55% in size
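Heparin (20 uM) drove fibril formation of recombinant tau K18 P301L, 15 uM unlabeled with 0.24 uM Alexa 594 label, for 6 hr at 37 C in 100 mM sodium acetate pH 7. Fluorescence polarization (555/632 nm) read 1 hr after 30 uM ThT.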
HPGD block: HPGD (human) dehydrogenase inhibition; 150,000 tested, 4.3% active; P15428; Potency, µM, for inactives: top-dose activity change, negative = inhibition, actives largely listed as inhibitors; purified HPGD, NADH fluorescence kinetic, PGE2 substrate
Target sequence (P15428 whole entry, looked up): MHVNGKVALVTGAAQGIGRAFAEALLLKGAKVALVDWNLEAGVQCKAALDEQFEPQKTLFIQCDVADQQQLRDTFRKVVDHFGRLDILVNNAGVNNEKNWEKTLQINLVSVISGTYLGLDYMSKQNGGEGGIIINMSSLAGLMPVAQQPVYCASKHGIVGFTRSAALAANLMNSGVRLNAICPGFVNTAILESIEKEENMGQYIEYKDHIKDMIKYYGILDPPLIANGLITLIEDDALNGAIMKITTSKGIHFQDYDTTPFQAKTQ
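NADH formation kinetics: reaction with 30 uM PGE2 and 1 mM NAD+ (final), 20 nM enzyme, Tris-HCl pH 8 with Tween 20, after 15 min compound preincubation at room temperature. Fluorescence change, last versus first of five reads.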
JMJD2E inh: inhibitors of human JMJD2E histone demethylase; Potency, µM (doses to about 57.1 µM), for the others: top-dose activity change, negative = inhibition, most hits filed as inhibitors; JMJD2E catalytic domain, FDH-coupled NADH fluorescence (FDH is formaldehyde dehydrogenase); AID 2147; 230,000 tested, 1.6% active;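 also: 0% = wells with enzyme and -100% = buffer wells without enzyme; nearly all actives have a fitted effect of over 50% in size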
Target sequence (B2RXH2 1-337 limits assumed): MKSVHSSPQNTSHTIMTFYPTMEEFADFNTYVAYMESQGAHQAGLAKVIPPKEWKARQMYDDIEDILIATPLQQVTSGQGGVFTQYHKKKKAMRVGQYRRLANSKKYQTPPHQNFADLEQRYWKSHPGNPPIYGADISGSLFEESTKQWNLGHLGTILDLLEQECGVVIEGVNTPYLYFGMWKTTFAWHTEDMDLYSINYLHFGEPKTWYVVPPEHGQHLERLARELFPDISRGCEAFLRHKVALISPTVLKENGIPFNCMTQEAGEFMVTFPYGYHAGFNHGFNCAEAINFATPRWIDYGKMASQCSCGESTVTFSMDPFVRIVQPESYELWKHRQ
ALDH1A1 inh: ALDH1A1 (human) enzyme inhibition. P00352. Purified ALDH1A1, NADH fluorescence, propionaldehyde substrate. Potency, µM (series often up to 75.3 µM), for the others: at the top dose activity, negative = inhibition, actives largely listed as inhibitors. 220,000 tested, 7.3% active. AID 1030;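 also: plate controls were no enzyme wells and a reference inhibitor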
Tau fluor counter: counter-screen for tau fibril formation inhibitors. tau K18 P301L Alexa594 fluorescence, heparin fibrillization. Potency, µM (doses to about 57.7 µM), without a hit: at the top dose activity change, negative = decrease. 280,000 tested, 0.93% active; active = well fitted curve in the direction sought with a large enough effect; inconclusive = small, poorly fitted or top-dose-only effect, or another doubt; inactive = no such curve, though single readings can be large; an effect the other way counts as inactive or inconclusive; also: nearly all actives have a fitted effect of over 55% in size
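Human tau K18 P301L (15 uM unlabeled, 0.24 uM Alexa 594-labeled) in 100 mM sodium acetate pH 7 with 20 uM heparin, 6 hr at 37 C. ThT 30 uM added, 1 hr ambient; Alexa 594 FP and total fluorescence read at 555/632 nm.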
Tau ThT inhib: inhibitors of human tau fibril formation, thioflavin T binding. recombinant tau K18 P301L (four-repeat tau fragment), heparin-induced fibrillization, ThT fluorescence. Potency, µM (titrated, usually from 57.4 µM), inactives show at the highest dose activity, negative = inhibition, usual class: inhibitors. 270,000 tested, 2.1% active. AID 1460; active = well fitted curve in the direction sought with a large enough effect; inconclusive = small, poorly fitted or top-dose-only effect, or another doubt; inactive = no such curve, though single readings can be large; an effect the other way counts as inactive or inconclusive; also: nearly all actives have a fitted effect of over 55% in size
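K18 P301L tau (15 uM + 0.24 uM Alexa 594-tagged), heparin 20 uM, NaOAc pH 7, 6 h 37 C; ThT 30 uM, 1 h RT, ex 450/em 510 nm.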
* = called active by the depositor; ? = inconclusive; . = no result shown; [ ] = another dose, or the depositor's remark. Hits are enriched below; roughly 9.9% of the tested compounds scored in any of these assays. Unless noted, calls follow the shape of the dose curve; as a rule, active = well fitted inhibition curve with a large enough effect (not every such curve was filed as active); inconclusive = small, poorly fitted or top-dose-only effect, or another doubt; inactive = no such curve, though single readings can be large or run the other way. Unless noted, % is scaled to controls: 0 for no effect and ±100 for the full control effect; potency is read from the fitted curve at half-maximal effect.

SMILES	Tau fibril FP	HPGD block	JMJD2E inh	ALDH1A1 inh	Tau fluor counter	Tau ThT inhib
Cc1ccc(S(=O)(=O)N2CCN(C(=O)CSc3nnnn3C)CC2)c(C)c1	9%	.	-4%	25µM*	-2%	0%
N#C/C(=C\c1ccc[nH]1)S(=O)(=O)c1ccccc1	-3%	4.5µM*	-6%	6%	-7%	5%
CC(=O)Nc1ccc(N2C(C(C)=O)=NN(c3ccc(Cl)cc3)C2c2sccc2C)cc1 (stereo unspecified)	-15%	-18%	?	-99%	28µM*[quencher]	?
COc1cccc(CNC(=O)CN(C)S(=O)(=O)c2cccc3cccnc23)c1	-10%	.	3%	.	-17%	-10%
N#Cc1ccc(CN2CCC3(CC2)CCN(C(=O)c2ccco2)CC3)cc1	.	-2%	.	2%	.	.
Cc1ccc(/C(N)=N/OC(=O)CCc2ccccc2)cc1	?	.	?	?	?	32µM*
COc1ccc(Nc2c3c(nc4ccc(NC(=O)/C=C/c5cc(OC)c(OC)c(OC)c5)cc24)CCCC3)cc1OC	-1%	.	.	.	?	?
CC(=O)c1ccc(N=Nc2ccc(N)cc2)cc1	-5%	.	-3%	.	?	0.56µM*
COc1ccc(-c2nn(CCC(=O)O)cc2/C=C2\SC(N)=NC2=O)cc1OC	3%	3.2µM*	0%	1%	0%	-14%
CCN1CCN(CCCOc2ccc(Cl)cc2Br)CC1	3%	.	5%	13µM*	14%	9%
COc1ccc(CCNC(=S)Nc2ccc(OC)cc2)cc1	6%	-24%	1%	?	-22%	-12%
COc1ccc(CCNC(=O)/C=C/C(=O)O)cc1OC	-6%	.	-7%	25µM*	-1%	9%
CCc1cc2c(SCC(=O)N(C)C3CCS(=O)(=O)C3)ncnc2s1 (stereo unspecified)	-9%	.	-4%	.	-4%	2%
Cc1ccccc1Cn1nnc2sc3c(c2c1=O)CCCC3	-1%	.	.	.	-26%	-10%
CN1/C(=C\C=C2/SC(=S)N(CC(=O)O)C2=O)C(C)(C)c2ccccc21	-11%	.	-7%	-3%	?	4µM*
CCOC(=O)N1CCc2c(sc3c2C(=O)NC(c2ccc(N(C)C)cc2)N3)C1 (stereo unspecified)	-19%	.	.	.	-15%	0.89µM*
O=C(CSCc1ccc(F)cc1)NC1CCCC1	-1%	-19%	-2%	-5%	0%	-7%
Nc1cc(=O)[nH]c(SCC(=O)N2CCCCC2)n1	3%	.	-3%	-10%	-5%	-1%
CC[C@](N)(C(=O)O)C(C)C	.	-2%	.	-4%[13.5 µM]	.	.
Cc1ccc(S(=O)(=O)CCSc2nc(C)cc(C)c2C#N)cc1	0%	-29%	0%	2µM*	-12%	-6%
N#CCCn1cc(C=C(C#N)C#N)c(-c2ccc(-c3ccccc3)cc2)n1	-3%	?	2%	?	1%	3%
COc1ccc(NC2c3ccccc3C(=O)N2Cc2ccco2)cc1OC (stereo unspecified)	8%	-7%	-1%	-8%	-1%	-9%
CCN=c1scc(C)n1/N=C/c1ccc(O)c(O)c1O	22µM*	7.1µM*	11µM*	10µM*	?	11µM*
CC1S/C(=N/N=C/c2ccco2)N(Cc2ccccc2)C1=O (stereo unspecified)	-9%	.	?	10µM*	-10%	-2%
CC(C)(C)OC(=O)NCCCCC1=CC2=CC(=O)C(C)(OC(=O)C3CCCC3)C(=O)C2=CO1 (stereo unspecified)	-2%	-8%	5%	17%	-3%	0%
SMILES	Tau fibril FP	HPGD block	JMJD2E inh	ALDH1A1 inh	Tau fluor counter	Tau ThT inhib
CCOCC(=O)Nc1ccc(F)c(F)c1	4%	28µM*	4%	-1%	2%	1%
Cc1ccc(-c2nnnn2-c2ccc(C)cc2)cc1	-4%	.	-7%	-8%	-10%	-7%
CC(=O)Nc1cccc(-c2nnc(SCC(=O)c3cc([N+](=O)[O-])ccc3Cl)o2)c1	-10%	.	.	.	20µM*[quencher]	?
CCOC(=O)c1ccc(NS(=O)(=O)c2ccc3[nH]c(=O)[nH]c3c2)cc1	-6%	28µM*	6%	16µM*	-6%	-18%
Fc1cccc(F)c1/C=C/c1ccc2ccccc2n1	-7%	.	?	-9%	-15%	?
CCCN1C=CC(=C2C(=O)c3ccccc3C2=O)C=C1	3%	-16%	-4%	14µM*	-3%	?
CN(C)CCCNc1ncnc2sc(-c3ccccc3)cc12	-4%	.	?	.	-11%	8%
Cc1ccc(-c2csc(NC(=O)c3cccc([N+](=O)[O-])c3)n2)cc1	-7%	-3%	4%	-12%	-24%	-10%
CC(=O)Nc1nonc1-c1nnc(SCc2ccccc2Cl)n1C	-1%	.	.	.	-9%	-4%
Cc1cc(C(=O)CSc2nnnn2-c2ccccc2)c(C)n1CCc1ccccc1	-10%	-14%	4%	?	-11%	-2%
N/C(=N\OC(=O)CCc1ccccc1)c1ccc(Br)cc1	6%	7%	-2%	-4%	-14%	-16%
Cc1cccc2cc(C(c3nnnn3C3CCCC3)N3CCOCC3)c(=O)[nH]c12 (stereo unspecified)	-6%	-14%	?	?	-4%	-13%
COc1ccc(-c2nc3cc(NC(=S)NC(=O)Cc4ccccc4)ccc3o2)cc1	?	-14%	2%	11µM*	-25%	-2%
Cn1c(=O)c2c(nc(SCCN3CCOCC3)n2Cc2cccc3ccccc23)n(C)c1=O	7%	-7%	2%	22µM*	-6%	-11%
CCOC(=O)C1CCN(c2c(NCc3ccc(C(=O)NCCOC)cc3)c(=O)c2=O)CC1	-7%	3.5µM*	6%	-12%	-7%	-5%
C=CCn1cc(C(=O)OC)c(=O)c2cc(S(=O)(=O)N3CCCCCC3)ccc21	-5%	.	-1%	14µM*	-9%	-11%
CCOc1ccc(S(=O)(=O)NCCC(=O)NCc2ccco2)cc1	6%	-2%	2%	2%	4%	0%
Cc1ccc(C)c(NC(=O)Cn2cc(S(=O)(=O)c3ccc(F)cc3)c(=O)c3cc(F)ccc32)c1	?	.	.	.	18%	10%
CCOc1cc(C2C(C(N)=O)=C(C)Nc3ncnn32)cc(Br)c1O (stereo unspecified)	-1%	.	.	.	-3%	-3%
COc1cc(SC)ccc1C(=O)NCCOc1c(C)cc(C)cc1C	-6%	.	188%	-3%	-20%	16µM*
